According to ChEMBL document CHEMBL4888484, “Replenishing the malaria drug discovery pipeline: Screening and hit evaluation of the MMV Hit Generation Library 1 (HGL1) against asexual blood stage Plasmodium falciparum ,using a nano luciferase reporter read-out” (2022):
Hit rate of the full screen: of about 150,000 compounds, about 540 (0.36%) showed an effect of 50% or more. This is one part of a sample in which strong results are shown more often than they occur.

Test system: Plasmodium falciparum
Experiment: Primary screen in NF54 nanoGlo assay, in single point, at 2uM, 72h; a lower Z score goes with more inhibition
Assay type: functional, Erythrocyte
Conditions: timepoint 72 hour

SMILES | % Inhibition [%] | Z score
CN(C)c1nc(N)cc(-c2cccc3cccnc23)n1 | 57 | -7.96
CC1CCN(C(=O)[C@H]2CCc3ncc(-c4ccc(F)cc4)n3C2)CC1 | -7 | 1.27
CC(C)C[C@H]1CCCN(CC(=O)N2CC(=O)Nc3ccccc32)C1 | -1 | 0.19
CC(C)N(C)C(=O)C1CCN(C(=O)[C@@H](N)C(C)(C)C)CC1 | -1 | 0.1
CCN(CC)c1ccc(C(=O)Nc2ccc3nc(N4CCCC4)cc(C)c3c2)cc1 | 73 | -6.69
COc1ccc(C(=O)c2oc3ccccc3c2NC(=O)c2csnn2)cc1Cl | -18 | 1.56
Cc1ccccc1CN[C@H]1CCCOCC1 | -4 | 0.53
C[C@@]1(C(=O)NCc2ccccc2)Cn2nc(-c3ccccc3)cc2C(=O)N1C1CC1 | 9 | -1.39
COc1ccc(Cl)cc1C(=O)N[C@H]1CCc2nn(C)c(=O)cc2C1 | -18 | 3.11
c1ccc2cc(-c3ccc4ccccc4n3)ccc2c1 | 41 | -1.59
CCN(C(=O)c1nn(C)c2ccc(C)cc12)[C@H]1COC[C@@H]1O | 5 | -1
C[n+]1ccc(-c2ncc(-c3ccccc3)o2)c2ccccc21 | 75 | -5.73
COc1cccc2c(Nc3ccc(C(=O)O)cc3)cc(C)nc12 | -3 | 0.28
COc1ccc(F)cc1S(=O)(=O)N1CCc2noc(N)c2C1 | 72 | -5.81
COC[C@@H]1[C@H](C(=O)Nc2cc(OC)ccc2OC)CCC(=O)N1C | -12 | 1.42
Cc1cc(N2CCC(C)CC2)nc2ccc(NC(=O)c3cccnc3)cc12 | 18 | -2.1
Cc1n[nH]c(C(=O)N2CCCCCC2)c1Br | 3 | -0.33
CCC(=O)NC1=NN2C(=NC(c3ccc(Cl)cc3)=C[C@H]2c2ccc(F)cc2)N1 | 5 | -0.64
O=C(OCC(F)(F)F)N1CCOCC1 | 1 | -0.08
Cc1ccccc1C(=O)N(Cc1cccc(F)c1)c1ccc(CC(=O)NCCN2CCCCC2)cc1 | 58 | -4.25
COC(=O)[C@H]1CCc2nnc(Cc3ccc(F)cc3)n2C1 | -9 | 1.42
Cc1nn(C)c(Cl)c1CNCc1ccc(N2CCCC2=O)cc1 | -5 | 0.6
